PubChem BioAssay
Calls of active or inactive are those of the source.

Tests used:
[1] = small molecules captured by biotinylated probe aFSTL3 – biochemical, small-molecule microarray, fluorescence 635/667, stem cell growth factor project, primary screen (AID 1064); settings: higher = more signal;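 further: measures binding of the biotinylated anti-FSTL3 antibody to printed compounds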
[2] = binders from COS7 lysate, DM2A8 probe, primary screen, torsin A project, cell lysate, small-molecule microarray, fluorescence 635/667 (AID 1065); settings: higher = more signal, COS7 lysate expressing mutant human TOR1A
[3] = small molecules captured by biotinylated probe aFGF2 – biochemical, small-molecule microarray, fluorescence 635/667, stem cell growth factor project, primary screen (AID 1067); settings: higher = more signal;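 further: measures binding of biotinylated aFGF2 protein to printed compounds on slides; z-score merges feature fluorescence and signal-to-noise across triplicate slides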
[4] = small molecules captured by biotinylated probe aFGF10 – biochemical, small-molecule microarray, fluorescence 635/667, stem cell growth factor project, primary screen (AID 1071); settings: higher = more signal;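 further: score merges 667 nm spot intensity and signal to noise from triplicate slides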
[5] = target: Neurogenic locus notch homolog protein 2 (Homo sapiens) (UniProt Q04721); assay: small molecules binding Notch2 protein – biochemical, small-molecule microarray, 635 nm fluorescence, stem cell growth factors, primary screen (AID 1073); settings: higher = more signal
[6] = target: Pro-neuregulin-1, membrane-bound isoform (Homo sapiens) (UniProt Q02297); assay: small molecules binding neuregulin-1 protein – biochemical, small-molecule microarray, fluorescence 635/667, psychiatric disease protein project, primary screen (AID 1075); settings: NRG1 binding, 635 nm fluorescence, higher = more signal;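 further: score combines 667 nm spot fluorescence with signal to noise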
[7] = system: Neuregulin-1 EGF-like domain; assay: small molecules binding NRG1 EGF domain – biochemical, small-molecule microarray, 635 nm fluorescence, primary screen (AID 1081); settings: higher = more signal;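 further: binding of the protein to compounds printed on small-molecule microarray slides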
[8] = FRG1 expression reporter modulators in myotubes – cell-based, C2C12 myotubes, firefly/Renilla luciferase, luminescence, FRG1 inhibition for FSHD, primary screen (AID 1084); settings: FRG1 promoter luciferase, higher = more signal, called active from +8 up or from −8 down
[9] = small molecules captured by biotinylated probe aFST – biochemical, small-molecule microarray, fluorescence 635/667, stem cell growth factor project, primary screen (AID 1086); settings: higher = more signal;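 further: score merges 667 nm fluorescence with signal-to-noise of each printed compound spot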
[10] = binders of probe aHhip on microarray, primary screen, stem cell growth factor project, biochemical, small-molecule microarray, fluorescence 635/667 (AID 1087); settings: higher = more signal;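 further: score merges spot fluorescence at 667nm with spot signal to noise ratio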
[11] = system: PRMT1 (protein arginine N-methyltransferase 1); assay: small molecules binding arginine methyltransferase PRMT1 – biochemical, small-molecule microarray, 635 nm fluorescence, primary screen (AID 1088); settings: higher = more signal;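 further: binding of Prmt1 protein to compounds spotted on small-molecule microarray slides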
[12] = growth effects on S. cerevisiae YJM789 – YJM789 clinical isolate, OD600, 24 h, basal, primary screen (AID 1089); settings: higher = more signal, called active from +8 up or from −8 down;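 further: growth of clinical yeast isolate S. cerevisiae YJM 789 seeded 1000 cells per well; test concentration not given here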
[13] = S. pombe growth modifiers, basal conditions – strain 972, OD600, 24 h, no modulator, primary screen (AID 1090);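 further: basal condition with compound alone and no growth modifier present; test concentration not given here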; settings: S. pombe 972 growth, higher = more signal, called active from +8 up or from −8 down
[14] = budding yeast growth modifiers under rapamycin – strain BY4716, OD600, 96 h, primary screen (AID 1091); further: test concentration not given here; settings: S. cerevisiae BY4716 + rapamycin, higher = more signal, called active from +8 up or from −8 down
[15] = target: Torsin-1A-interacting protein 2 (Homo sapiens) (UniProt Q8NFQ8); assay: small molecules binding lysate-expressed LULL1 – cell lysate, human LULL1 lysate, 635/667 nm fluorescence, primary screen (AID 1092); settings: small-molecule microarray, hLULL1 lysate binding, 635 nm fluorescence; higher = more signal;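 further: probe is lysate of COS7 cells overexpressing human LULL1; score merges per-feature 667 nm fluorescence with signal-to-noise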
[16] = optical density change of DRC41 E. coli – strain DRC41, OD650, 24 h, E. coli filamentation project, primary screen (AID 1093);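 further: MC1000 strain lacking acrAB efflux and sulA so SOS filamentation is blocked; test concentration not given here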; settings: E. coli DRC41 growth, higher = more signal, called active from +8 up or from −8 down
[17] = probe aLefty2 binding to arrayed compounds – biochemical, biotinylated probe, 635/667 nm fluorescence, primary screen (AID 1094); settings: small-molecule microarray, higher = more signal;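 further: score merges spot fluorescence near 667 nm with spot signal-to-noise ratio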
[18] = system: Noggin (protein binding on small-molecule microarray); assay: small molecules binding Noggin protein – biochemical, 635/667 nm fluorescence, primary screen (AID 1095); settings: 635 nm fluorescence, higher = more signal;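 further: score merges 667 nm feature fluorescence with signal to noise over triplicate slides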
[19] = target: Neurogenic locus notch homolog protein 3 (Homo sapiens) (UniProt Q9UM47); assay: small molecules binding NOTCH3 protein – biochemical, 635/667 nm fluorescence, primary screen (AID 1096); settings: small-molecule microarray, 635 nm fluorescence, higher = more signal
[20] = probe aEGFR binding to arrayed compounds – biochemical, biotinylated probe, 635/667 nm fluorescence, primary screen (AID 1097); settings: small-molecule microarray, higher = more signal;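 further: probe is a biotinylated anti-EGFR antibody binding compounds printed on slides; score combines fluorescence near 667 nm and signal to noise of each spot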

Neurogenic locus notch homolog protein 3 (Homo sapiens), sequence (Q9UM47 whole entry, looked up): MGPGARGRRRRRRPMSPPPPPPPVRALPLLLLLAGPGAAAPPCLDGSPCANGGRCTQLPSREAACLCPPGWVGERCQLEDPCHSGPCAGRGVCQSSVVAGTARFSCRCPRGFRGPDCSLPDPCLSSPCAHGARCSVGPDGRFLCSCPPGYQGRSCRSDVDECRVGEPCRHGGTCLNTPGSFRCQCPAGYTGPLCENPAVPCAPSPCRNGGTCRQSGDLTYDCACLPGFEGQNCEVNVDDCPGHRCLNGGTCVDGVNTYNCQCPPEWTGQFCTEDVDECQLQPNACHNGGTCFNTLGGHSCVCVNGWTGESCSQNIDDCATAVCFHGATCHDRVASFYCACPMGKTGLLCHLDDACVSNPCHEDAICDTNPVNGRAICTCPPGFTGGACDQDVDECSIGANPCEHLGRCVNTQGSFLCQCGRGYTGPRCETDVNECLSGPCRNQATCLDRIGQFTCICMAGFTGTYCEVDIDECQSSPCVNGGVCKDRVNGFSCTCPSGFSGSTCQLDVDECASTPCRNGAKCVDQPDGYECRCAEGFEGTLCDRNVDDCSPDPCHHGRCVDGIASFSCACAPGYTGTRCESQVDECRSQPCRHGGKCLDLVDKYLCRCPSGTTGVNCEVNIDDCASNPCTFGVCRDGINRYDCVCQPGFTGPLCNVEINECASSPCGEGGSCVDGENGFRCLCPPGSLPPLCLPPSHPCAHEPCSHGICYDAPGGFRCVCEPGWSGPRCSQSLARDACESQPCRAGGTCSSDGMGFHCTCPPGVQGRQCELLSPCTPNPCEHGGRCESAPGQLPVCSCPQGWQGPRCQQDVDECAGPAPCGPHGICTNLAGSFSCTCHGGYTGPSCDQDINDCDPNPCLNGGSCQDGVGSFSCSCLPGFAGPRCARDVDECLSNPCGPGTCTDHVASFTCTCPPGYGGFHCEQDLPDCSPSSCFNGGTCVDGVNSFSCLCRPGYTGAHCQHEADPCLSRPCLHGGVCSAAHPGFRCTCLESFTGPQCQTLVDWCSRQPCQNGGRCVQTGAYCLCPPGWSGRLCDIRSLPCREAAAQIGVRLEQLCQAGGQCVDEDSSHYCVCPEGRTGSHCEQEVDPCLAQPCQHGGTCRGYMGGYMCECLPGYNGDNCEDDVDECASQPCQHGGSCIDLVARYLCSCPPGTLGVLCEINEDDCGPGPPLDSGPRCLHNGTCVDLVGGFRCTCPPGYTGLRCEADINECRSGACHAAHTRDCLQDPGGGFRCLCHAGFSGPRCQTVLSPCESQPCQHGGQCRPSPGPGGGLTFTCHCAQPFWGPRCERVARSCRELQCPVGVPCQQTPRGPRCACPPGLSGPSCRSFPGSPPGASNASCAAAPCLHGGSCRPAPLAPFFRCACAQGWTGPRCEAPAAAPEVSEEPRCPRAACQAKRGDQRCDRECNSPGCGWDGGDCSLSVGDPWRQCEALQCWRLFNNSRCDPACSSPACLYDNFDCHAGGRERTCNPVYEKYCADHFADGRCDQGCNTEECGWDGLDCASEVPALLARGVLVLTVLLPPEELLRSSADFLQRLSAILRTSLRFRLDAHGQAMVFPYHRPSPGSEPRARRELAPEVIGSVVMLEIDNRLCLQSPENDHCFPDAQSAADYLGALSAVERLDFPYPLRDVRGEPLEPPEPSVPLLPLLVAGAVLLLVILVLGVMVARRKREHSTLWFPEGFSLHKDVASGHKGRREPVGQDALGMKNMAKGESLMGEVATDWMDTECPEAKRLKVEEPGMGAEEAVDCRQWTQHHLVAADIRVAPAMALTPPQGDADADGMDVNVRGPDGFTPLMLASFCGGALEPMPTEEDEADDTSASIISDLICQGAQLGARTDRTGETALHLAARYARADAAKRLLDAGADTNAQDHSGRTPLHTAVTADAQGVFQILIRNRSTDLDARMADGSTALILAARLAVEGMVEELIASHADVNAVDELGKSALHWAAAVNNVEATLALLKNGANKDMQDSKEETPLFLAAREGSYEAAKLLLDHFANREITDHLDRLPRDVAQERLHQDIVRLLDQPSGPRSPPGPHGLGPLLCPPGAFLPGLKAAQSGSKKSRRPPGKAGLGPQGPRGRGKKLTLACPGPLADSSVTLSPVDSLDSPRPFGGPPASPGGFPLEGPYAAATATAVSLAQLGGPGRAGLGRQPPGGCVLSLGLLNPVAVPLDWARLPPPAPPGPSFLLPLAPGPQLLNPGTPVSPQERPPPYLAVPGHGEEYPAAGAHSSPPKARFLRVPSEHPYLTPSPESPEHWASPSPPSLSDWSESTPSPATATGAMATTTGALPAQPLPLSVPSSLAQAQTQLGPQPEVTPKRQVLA
Torsin-1A-interacting protein 2 (Homo sapiens), sequence (Q8NFQ8 whole entry, looked up): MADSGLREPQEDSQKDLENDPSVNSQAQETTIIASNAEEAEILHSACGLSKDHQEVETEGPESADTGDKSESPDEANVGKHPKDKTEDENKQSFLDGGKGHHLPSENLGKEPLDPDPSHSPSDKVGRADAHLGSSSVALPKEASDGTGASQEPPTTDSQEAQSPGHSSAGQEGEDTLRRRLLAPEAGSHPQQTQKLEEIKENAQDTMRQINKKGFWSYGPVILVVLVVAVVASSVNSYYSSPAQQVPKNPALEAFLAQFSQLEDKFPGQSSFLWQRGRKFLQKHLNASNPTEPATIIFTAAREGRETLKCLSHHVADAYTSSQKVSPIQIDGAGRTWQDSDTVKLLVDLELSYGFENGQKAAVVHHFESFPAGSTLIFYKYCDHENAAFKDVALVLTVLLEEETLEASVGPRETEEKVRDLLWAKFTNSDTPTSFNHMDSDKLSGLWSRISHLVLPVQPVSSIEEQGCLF
Pro-neuregulin-1, membrane-bound isoform (Homo sapiens), sequence (Q02297 whole entry, looked up, the tested form may be a part, canonical isoform): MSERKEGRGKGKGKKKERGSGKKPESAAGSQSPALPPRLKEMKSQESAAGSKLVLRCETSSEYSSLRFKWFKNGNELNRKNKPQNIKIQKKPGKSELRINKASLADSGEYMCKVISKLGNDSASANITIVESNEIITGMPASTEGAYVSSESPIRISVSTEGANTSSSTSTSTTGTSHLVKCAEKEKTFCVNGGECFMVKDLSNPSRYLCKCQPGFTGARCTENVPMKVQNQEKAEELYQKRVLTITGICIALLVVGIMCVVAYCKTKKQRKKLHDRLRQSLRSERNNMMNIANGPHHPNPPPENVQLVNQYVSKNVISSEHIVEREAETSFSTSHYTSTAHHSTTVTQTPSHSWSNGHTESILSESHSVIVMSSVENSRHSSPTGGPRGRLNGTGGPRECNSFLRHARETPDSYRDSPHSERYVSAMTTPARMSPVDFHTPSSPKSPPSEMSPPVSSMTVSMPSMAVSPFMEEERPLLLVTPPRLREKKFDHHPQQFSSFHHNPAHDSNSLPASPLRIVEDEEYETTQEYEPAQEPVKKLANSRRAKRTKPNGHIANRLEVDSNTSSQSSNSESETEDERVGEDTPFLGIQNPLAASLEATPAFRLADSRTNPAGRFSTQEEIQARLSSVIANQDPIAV

| Structure (SMILES) | composite z-score [1] | composite z-score [2] | composite z-score [3] | composite z-score [4] | composite z-score [5] | composite z-score [6] | composite z-score [7] | z-score [8] | composite z-score [9] | composite z-score [10] | composite z-score [11] | z-score [12] | z-score [13] | z-score [14] | composite z-score [15] | z-score [16] | composite z-score [17] | composite z-score [18] | composite z-score [19] | composite z-score [20] |
| --- | --- | --- | --- | --- | --- | --- | --- | --- | --- | --- | --- | --- | --- | --- | --- | --- | --- | --- | --- | --- |
| C[n+]1ccc(CCCO)cc1 | 1.03 | 1.06 | -0.044 | 0.0582 | -1.21 | -0.161 | 1.45 | 1.12 (inactive) | -0.311 | 0.837 | 0.618 | 0.654 (inactive) | -0.96 (inactive) | 0.316 (inactive) | 0.427 | -2.1 (inactive) | 0.181 | 0.436 | -0.13 | 0.0455 |
| C=CCNC(=O)[C@@H]1[C@H]2C(=O)O[C@H](c3ccccc3)[C@H](c3ccccc3)N2[C@H](c2ccccc2OCCO)[C@@]12C(=O)N(C(=O)OCCOC)c1ccc(C#CC3=CCCCC3)cc12 | -0.0809 | 0.683 | 0.0496 | 0.586 | -0.0189 | 0.457 | 1.2 | -1.11 (inactive) | 0.206 | -0.178 | 1.54 | 0.363 (inactive) | -0.0834 (inactive) | 3.14 (inactive) | 2.31 | 0.906 (inactive) | -0.205 | 1.34 | 1.15 | -0.0435 |
| [N-]=[N+]=NCc1ccccc1C[C@@]1(C(=O)NCCN2CCOCC2)N=C(c2ccc(OCCCO)cc2)O[C@@H]1c1ccccc1N=[N+]=[N-] | 0.646 | 1.99 | 0.075 | 0.879 | 0.777 | 0.684 | 1.16 | -1.89 (inactive) | 0.75 | -0.0296 | 1.37 | -1.22 (inactive) | -0.269 (inactive) | 1.29 (inactive) | 3.12 | -0.704 (inactive) | 0.09 | 0.622 | 0.842 | -0.0738 |
| NCCCCCCNC(=O)[C@@H]1C[C@@H]2C(=O)N3CCC[C@H]3C(=O)N2[C@@H]1c1ccc(O)cc1 | 0.327 | -0.055 | -0.0006 | 0.0841 | 0.337 | 1.9 | 1.18 | 0.15 (inactive) | 1.1 | 0.154 | 1.25 | -0.723 (inactive) | -1.22 (inactive) | -0.476 (inactive) | 2.02 | -1.03 (inactive) | -0.0912 | 1.58 | 0.494 | -0.0568 |
| CC1CC/C=C\[C@H]2OC34C=CCN(CCN5CCOCC5)C(=O)[C@H]3N(CCO)C(=O)[C@@H]4C2C(=O)O1 (stereo not given in full) | 0.507 | -0.342 | 0.013 | -0.105 | -0.807 | -0.917 | -0.376 | -0.322 (inactive) | -0.421 | -0.4 | -0.623 | -0.962 (inactive) | 0.0701 (inactive) | 0.005 (inactive) | -0.144 | 1.25 (inactive) | -0.103 | -0.982 | -0.43 | -0.196 |
